Compound activity from PubChem.
A selection: hits, their analogues and other compounds. The true share with any hit is near 22%.
Pf growth 96h: Primary qHTS for delayed death inhibitors of the malarial parasite plastid, 96 hour incubation. P. falciparum luciferase reporter growth, 96 h. Potency, µM (doses to about 28.7 µM), without a hit: at the top dose activity change, negative = inhibition, hits mostly inhibitors. hit rate 6.9% among 320,000; further: potency means the concentration at half of the fitted maximal effect; on the % scale 0 is the no-effect control and ±100 the full control effect
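96 h incubation, 37 C, 5% CO2, of luciferase-reporter P. falciparum-infected RBCs (2% hematocrit, 0.05% parasitemia final) with test compounds; endpoint luminescence.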
Pf growth 48h: Primary qHTS for delayed death inhibitors of the malarial parasite plastid, 48 hour incubation; Potency, µM (top dose mostly 28.7 µM), for the others: at the top dose activity change, negative = inhibition, actives largely listed as inhibitors; P. falciparum luciferase growth in erythrocytes, 48 h; hit rate 5.9% among 310,000; AID 504832, 2011; further: potency means the concentration at half of the fitted maximal effect; on the % scale 0 is the no-effect control and ±100 the full control effect
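Here the parasites carry a stable luciferase gene and grow inside erythrocytes in Albumax-based RPMI medium with compound for one erythrocytic cycle. Activity is scored as loss of luminescent signal.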
Shiga inhibitor: A qHTS for Small Molecule Inhibitors of Shiga Toxin. Vero cells, Shiga toxin protein synthesis inhibition reporter. inhibition, % at 38.7 µM. hit rate 9.2% among 290,000; in the data active means inhibition mostly above about 28%, no sharp cut-off; inactive means mostly below about 43%; further: 0% is about no effect
Cycloheximide cs: Cycloheximide Counterscreen for Small Molecule Inhibitors of Shiga Toxin | cell reporter, cycloheximide protein synthesis inhibition counterscreen | max response, % | hit rate 12% among 300,000 | AID 2314, 2010; in the data active means max response mostly above about 13%, no sharp cut-off; inactive means mostly below about 14%; further: read at 38.3 µM for the half of the compounds with a filed dose; 0% is about no effect
LmPK inh: qHTS Assay for Inhibitors of Leishmania Mexicana Pyruvate Kinase (LmPK); AID 1721, 2009; Potency, µM (doses to about 57.5 µM), for inactives: top-dose activity change, negative = inhibition, hits mostly inhibitors; hit rate 0.37% among 290,000; purified LmPK, Kinase-Glo ATP luminescence, 1 h; Q27686; further: potency means the concentration at half of the fitted maximal effect; on the % scale 0 is the no-effect control and ±100 the full control effect
Target sequence (Q27686 whole entry, looked up): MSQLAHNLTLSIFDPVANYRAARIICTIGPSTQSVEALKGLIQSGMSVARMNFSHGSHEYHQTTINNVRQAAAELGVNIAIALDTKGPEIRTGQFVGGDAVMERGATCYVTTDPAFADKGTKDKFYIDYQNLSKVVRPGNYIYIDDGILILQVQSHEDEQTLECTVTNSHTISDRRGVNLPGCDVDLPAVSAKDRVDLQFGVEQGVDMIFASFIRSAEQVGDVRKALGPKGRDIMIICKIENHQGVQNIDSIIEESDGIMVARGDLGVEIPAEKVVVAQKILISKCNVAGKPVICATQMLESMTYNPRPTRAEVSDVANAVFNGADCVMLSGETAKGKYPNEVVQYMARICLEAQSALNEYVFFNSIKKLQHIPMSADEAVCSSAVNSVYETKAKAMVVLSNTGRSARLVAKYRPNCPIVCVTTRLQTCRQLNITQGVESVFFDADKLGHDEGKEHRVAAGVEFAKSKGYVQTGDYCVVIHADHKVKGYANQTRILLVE
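ATP generated from ADP (0.1 mM) and PEP (0.5 mM) by 0.1 nM LmPK over 1 h at room temperature (pH 7.2 imidazole buffer) was detected by coupled luciferase luminescence. Values were normalized to uninhibited and no-enzyme wells.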
* hit, by the source's call; i = inactive; ? = inconclusive; . = no result given; + = active, no number. Unless noted, the call rests on the fitted dose curve; in most records, active means well fitted inhibition curve with a large enough effect; inconclusive means small, poorly fitted or top-dose-only effect, or another doubt; inactive means no such curve, though single readings can be large or run the other way.

SMILES | Pf growth 96h | Pf growth 48h | Shiga inhibitor | Cycloheximide cs | LmPK inh
O=C(/C=C/c1cccc([N+](=O)[O-])c1)NCCSc1ccccc1 | 10µM* | ? | 15 | 17* | 0%
CC(C)(C)c1[nH]nc2c1C(c1ccsc1)C(C#N)=C(N)O2 (configuration not stated) | -19% | 48% | 26 | 10 | 3%
Cc1ccccc1NC(=O)/C=C/c1cccs1 | 259% | 306% | 70* | 28* | -22%
Clc1ccc(-c2csc3ncnc(Cl)c23)cc1 | ? | ? | -7 | -5 | 0%
CCN(CC)C1=NC=CC(c2ccccc2)=CC1C (configuration not stated) | -19% | -24% | -9 | -1 | -1%
CN(C)CCN(C)Cc1ccccc1Sc1cccc2ccccc12 | 13µM* | ? | -26 | -10 | 1%
Nc1nnc(SCc2ccc(F)cc2)s1 | ? | 21% | 16 | 11 | -3%
Cc1ccc(S(=O)(=O)[N-]c2nc3ccccc3nc2-n2cc[n+](Cc3ccccc3)c2)cc1 | 1.5µM* | 4.1µM* | -2 | 2 | 4%
CCn1c(=O)cc(SCC(=O)Nc2ccc3c(c2)OCO3)c2ccccc21 | 9% | 23% | 25 | 9.9* | 1%
COc1ccccc1N/N=C/c1c(CO)cnc(C)c1O | 18% | -5% | 13 | 2 | 3%
N#Cc1nc(Cc2cccc3ccccc23)oc1N1CCOCC1 | 2.1µM* | ? | -2 | -3 | 7%
CN1C(C(=O)Nc2ccc(F)cc2F)=CC(c2ccco2)=NS1(=O)=O | 28% | 42% | -7 | 0 | -3%
Cc1cc(OCC(=O)NNC(=O)c2ccncc2)cc(C)c1Cl | 10µM* | ? | -9 | -3 | -9%
Cc1cc(NC(=O)CSc2ccc3nnc(-c4cccs4)n3n2)no1 | 2.3µM* | . | 22 | -2 | 3%
Cc1cccc(NC(=O)c2cc(S(=O)(=O)N3CCOCC3)cn2C)c1C | 6.6µM* | 7% | -4 | -2 | 0%
C/C(N)=C(/C#N)C(=O)COC(=O)[C@@H](NC(=O)c1ccccc1Cl)C(C)C | 0% | -4% | -5 | -3 | 6%
Cc1ccc(NC(=O)c2ccc(COc3ccccc3)o2)nc1 | 86% | 44% | 55* | 26* | -4%
CC(C)(CN1CCOCC1)NS(=O)(=O)c1ccccc1 | ? | 12% | -4 | -2 | -1%
CCn1c(SC(C)C(=O)NC2CCCc3ccccc32)nnc1-c1cccs1 (configuration not stated) | 17µM* | . | -10 | -6 | 6%
Cc1nc(SCC(=O)Nc2ccccc2Cl)oc1C | 46% | -30% | 15 | -1 | 0%
COc1ccccc1N1CCN(S(=O)(=O)c2cc(-c3cc(C)no3)ccc2C(C)C)CC1 | 12% | ? | -9 | -6 | 1%
CCCSc1nc(NCc2ccco2)c2c3c(sc2n1)COC(C)(C)C3 | ? | ? | 46* | 26 | 5%
COc1ccc2sc(NC(C)=O)nc2c1 | ? | 170% | 64* | 34* | -28%
COc1ccc(C2CC(c3cccs3)=NN2C(=S)Nc2ccccc2)cc1OC (configuration not stated) | 9.3µM* | 6.6µM* | 11 | -1 | -2%
Cc1cc(S(=O)(=O)Nc2ccc(C(=O)NCc3cccnc3)cc2)ccc1F | -21% | 14% | . | . | .
SMILES | Pf growth 96h | Pf growth 48h | Shiga inhibitor | Cycloheximide cs | LmPK inh
COC(=O)COn1c(-n2nc(C)cc2C)nc2ccccc2c1=O | . | 9.3µM* | -18 | -6 | 5%
CCCc1c(C(=O)Nc2cc(C(C)(C)C)on2)cnn1-c1ccccc1 | ? | ? | -6 | -2 | 4%
CC(=O)Nc1sc2c(c1C(=O)N1CCOCC1)CCCCC2 | 12µM* | 6% | 11 | -4 | -5%
O=C(N/N=C/c1ccco1)c1cccc(N2CCCC2=O)c1 | 62% | 85% | + | 29* | -25%
CC1(C)[C@@H]2CC[C@@]1(C)C(=O)C2 | 11% | -5% | 19 | 1 | .
Cc1ccc(S(=O)(=O)NC2c3cccc4cccc(c34)C2Sc2nc(C)cc(C)n2)cc1 (configuration not stated) | 8.3µM* | 10µM* | -6 | -2 | 1%
O=C(O)CNC(=O)c1ccccc1NC(=O)c1ccco1 | . | 3% | -8 | -1 | 1%
CCN(Cc1ccccc1)C(=O)c1cccc(S(=O)(=O)N2CCN(Cc3ccccc3)CC2)c1 | -3% | 6% | . | . | .
Cc1ccc(SCC(=O)NC(C)(C)C)cc1 | . | 66% | 133* | 28* | 0%
COc1cccc([C@@H]2Oc3ccc(OC)cc3C(=O)[C@H]2O)c1 | 3.7µM* | -22% | 42* | 40* | 3%
COc1ccc(NS(=O)(=O)c2ccc(F)c(Cl)c2)cn1 | 44% | 46% | -5 | 3 | 12%
O=[N+]([O-])C(/C=C(/Cl)[N+](=O)[O-])=C(N1CCCCC1)N1CCCCC1 | 5.2µM* | 8.3µM* | 17 | 3 | -3%
COc1cc(C)ccc1OCCOc1c(C)cc(Cl)cc1Cl | 4% | -17% | -11 | 1 | -4%
O/N=C(\c1ccccc1)C(O)c1ccccc1 (configuration not stated) | -18% | -15% | -2 | 8 | -6%
CN(C)c1ccc(N=c2sc3ccccc3n2C)cc1 | ? | . | 89* | 54* | 9%
O=[N+]([O-])c1ccc2[nH]c(O)c(N=NC3CCS(=O)(=O)C3)c2c1 (configuration not stated) | 24% | 17% | -2 | 0 | 1%
CCn1c(CNC(=O)c2ccc(F)cc2)cc2ccccc21 | ? | 15% | 28 | 30* | -1%
CC(C)CC(=O)Nc1nnc(S(=O)(=O)N2CCc3ccccc32)s1 | 1% | 20% | -2 | 2 | -7%
O=C(NCC1CCCO1)c1cc([N+](=O)[O-])ccc1N1CCC(Cc2ccccc2)CC1 (configuration not stated) | ? | 12µM* | . | . | .
